Consider 15 molecules from PubChem BioAssay (NCATS).

Test [1] is described as follows: Quantitative High-Throughput drug screen in 47 multiple myeloma cell lines against the NCATS MIPE library collection: OPM1_PLB cell viability assay (AID 1918989). Also: nearly all actives have a fitted effect of over 40% in size. Also: potency is read from the fitted curve at half-maximal effect. In a few lines:
(§1)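 Readout: median RLU from CellTiter-Glo after 5 min at room temperature. Preceding step was 48 h drug treatment of 500 cells/well at 37 °C, 5% CO2, with DMSO-only and media-only control wells.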

Test [2] can be described thus: Quantitative High-Throughput drug screen in 47 multiple myeloma cell lines against the NCATS MIPE library collection: SKMM1_PLB cell viability assay (AID 1919863). Also: nearly all actives have a fitted effect of over 35% in size. Also: potency is read from the fitted curve at half-maximal effect. As to conditions: SKMM1 myeloma viability, CellTiter-Glo ATP, 48 h; viability: stronger effect = lower value. In a few lines:
as §1

Test [3] is described as follows: Quantitative High-Throughput drug screen in 47 multiple myeloma cell lines against the NCATS MIPE library collection: U266_ATCC cell viability assay (AID 1919864). Also: nearly all actives have a fitted effect of over 35% in size. Also: potency is read from the fitted curve at half-maximal effect. In a few lines: as §1
The nature of test [4]: Quantitative High-Throughput drug screen in 47 multiple myeloma cell lines against the NCATS MIPE library collection: XG6_PLB cell viability assay (AID 1919865). Also: potency is read from the fitted curve at half-maximal effect; nearly all actives have a fitted effect of over 40% in size. The gist of the method:
as §1

A short description of test [5]: Quantitative High-Throughput drug screen in 47 multiple myeloma cell lines against the NCATS MIPE library collection: RPMI8226_ATCC cell viability assay (AID 1919871). Also: nearly all actives have a fitted effect of over 30% in size. Also: potency is read from the fitted curve at half-maximal effect. The gist of the method:
as §1

A short description of test [6]: Quantitative High-Throughput drug screen in 47 multiple myeloma cell lines against the NCATS MIPE library collection: OPM2_DSMZ cell viability assay (AID 1919872). Also: nearly all actives have a fitted effect of over 30% in size. Also: potency is read from the fitted curve at half-maximal effect. The gist of the method: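 Luminescent ATP measurement with CellTiter-Glo gives viability, scaled between DMSO-only wells (100%) and media-only wells (0%). Cells, 500 per well, faced library compounds for 48 hours at 37C.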

Test [7] is described as follows: Quantitative High-Throughput drug screen in 47 multiple myeloma cell lines against the NCATS MIPE library collection: KMS11_JCRBsus cell viability assay (AID 1919873). Also: nearly all actives have a fitted effect of over 50% in size. Also: potency is read from the fitted curve at half-maximal effect. The gist of the method:
as §1

Test [8] is described as follows: Quantitative High-Throughput drug screen in 47 multiple myeloma cell lines against the NCATS MIPE library collection: KMS28BM_JCRB cell viability assay (AID 1919874). Also: nearly all actives have a fitted effect of over 35% in size. Also: potency is read from the fitted curve at half-maximal effect. The gist of the method: as §1
Test [9] is described as follows: qHTS drug screen for cell cycle checkpoint inhibitors in PARPi-resistant BRCA-mutant ovarian cancer cell lines. (AID 1963452; calls by dose curve; also: potency is read from the fitted curve at half-maximal effect). As to conditions: PEO1/OlaR viability, CellTiter-Glo luminescence, 96 h; for Z-AUC: stronger effect = lower value. In a few lines:
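PEO1, PEO4 and PEO1/OlaR ovarian cancer cells, 600 per well, exposed 96 h at 37C to a dilution series. Viability read by CellTiter-Glo luminescence, normalized to DMSO and empty wells; activity summarized as Z-AUC.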

Test [10] in a line: Quantitative High-Throughput drug screen in 47 multiple myeloma cell lines against the NCATS MIPE library collection: XG1_PLB cell viability assay (AID 1919866). Also: nearly all actives have a fitted effect of over 35% in size. Also: potency is read from the fitted curve at half-maximal effect. In a few lines:
as §1

A short description of test [11]: Quantitative High-Throughput drug screen in 47 multiple myeloma cell lines against the NCATS MIPE library collection: PE2_PLB cell viability assay (AID 1919869). Also: nearly all actives have a fitted effect of over 35% in size. Also: potency is read from the fitted curve at half-maximal effect. The gist of the method: as §1
Test [12] relates to 3D7. Briefly: qHTS profiling for inhibitors of Plasmodium falciparum proliferation (AID 504749).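 Also: 0% = DMSO vehicle and full inhibition = artemisinin control; nearly all actives have a fitted effect of over 60% in size.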 As to conditions: P. falciparum in erythrocytes, SYBR Green DNA, 72 h; series mostly up to 28.7 µM. The gist of the method:
(§2)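 Fluorescence of SYBR Green-bound parasite DNA, read at 485/535 nm, served as the growth measure. Infected erythrocytes were cultured with compound 72 h; artemisinin (0.29 uM) and DMSO wells defined the normalization range.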

Test [13] deals with 7G8. Described as above. As to conditions: P. falciparum in erythrocytes, SYBR Green DNA, 72 h; series mostly up to 28.7 µM. The gist of the method: as §2
Test [14] can be described thus: Quantitative High-Throughput drug screen in 47 multiple myeloma cell lines against the NCATS MIPE library collection: UTMC2_PLB cell viability assay (AID 1919868). Also: nearly all actives have a fitted effect of over 55% in size. To be noted: CellTiter-Glo ATP luminescence, 48 h; viability (% of DMSO control): at 45.8 µM (top of the series). In a few lines: as §1
Test [15] can be described thus: Quantitative High-Throughput drug screen in 47 multiple myeloma cell lines against the NCATS MIPE library collection: VP6_DJ cell viability assay (AID 1919867). Also: nearly all actives have a fitted effect of over 40% in size. Also: potency is read from the fitted curve at half-maximal effect. In a few lines:
as §1

Test [16] is described as follows: qHTS for identification of novel therapeutic agents for treatment of microphthalmiaassociated transcription factor (MiT) renal cell carcinoma (RCC) (AID 1963991; calls by dose curve; also: potency is read from the fitted curve at half-maximal effect;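 as to z-score: curves scaled with 100% = DMSO viability and 0% = empty wells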). To be noted: CellTiter-Glo, 48 h; for z-score: stronger effect = lower value. In a few lines: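 UOK109/UOK124/UOK145 (TFE3 fusions, three partners); 500 cells/well; MIPE v4.0, 1912 cpds, 11 conc.; 48 h, 37 C; CellTiter-Glo, 15 min RT; lum. Norm.: DMSO 100%, empty 0%.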

A short description of test [17]: Quantitative High-Throughput drug screen in 47 multiple myeloma cell lines against the NCATS MIPE library collection: PCM6_Riken cell viability assay (AID 1919870). Also: nearly all actives have a fitted effect of over 30% in size. Also: potency is read from the fitted curve at half-maximal effect. The gist of the method: as §1
The mark [18] stands for this setting: measured here: PEO1 parental Z-AUC.
The mark [19] stands for this setting: TFE3-RCC UOK109 viability, measured here: UOK109 Z-AUC.
Where [20] appears, read: TFE3-RCC viability, measured here: UOK124 Z-AUC.
Setting [21] is: TFE3-RCC viability, measured here: UOK145 Z-AUC.

The structures appear in SMILES notation. Records with an inconclusive call do not appear. Activity calls are given as the source filed them. Unless noted, calls follow the shape of the dose curve; as a rule, active = well fitted curve in the direction sought with a large enough effect; inconclusive = small, poorly fitted or top-dose-only effect, or another doubt; inactive = no such curve, though single readings can be large; an effect the other way counts as inactive or inconclusive.

As for `O=C(NCC1CCOCC1)c1cnc(Nc2ccc(Cl)cc2Cl)nc1C(F)(F)F`, the Potency result in test [1], in test [5], in test [6], in test [7] and in test [8] was “inactive” throughout. The viability in test [2] was 104% (inactive). Further, the Potency was 8330 nM (active) in test [3] and 6620 nM (active) in test [4]. For the same molecule, the Z-AUC in [9] is 1.22 (inactive); in test [9] (setting [18]), 0.764; in test [9] (measured here: PEO4 Z-AUC), 1.04.
Take `COC[C@H]1OC(=O)c2coc3c2[C@@]1(C)C1=C(C3=O)[C@@H]2CC[C@H](O)[C@@]2(C)C[C@@H]1OC(C)=O`: the Potency in [1] was 332 nM (active); in [2] it was 7430 nM (active); in test [3] it was 16600 nM (active); in [4], 4180 nM (active); in [10] it was 2090 nM (active); in test [11], 743 nM (active). Also, the Potency in test [5] is 2960 nM (active); in [6] it was 1870 nM (active); in test [7], 1660 nM (active); in test [8], 9350 nM (active).
Consider `C[C@]12CCC(=O)C(O)=C1CC[C@@H]1[C@H]3CCC(=O)[C@@]3(C)CC[C@@H]12`, for which the Potency result in test [1], in test [11], in test [6], in test [12] and in [13] was “inactive” in each case.
As for `CC(=O)Nc1ccc(OC[C@](C)(O)C(=O)Nc2ccc([N+](=O)[O-])c(C(F)(F)F)c2)cc1`, the Potency entry in test [1], in test [10] and in test [14] was “inactive” throughout. In addition, the Z-AUC was -0.618 (inactive) in test [9], -0.737 in test [9] (setting [18]) and -0.359 in test [9] (measured here: PEO4 Z-AUC).
For the molecule `O=C(Oc1ccc([N+](=O)[O-])cc1)N1CCC(C(O)(c2ccc3c(c2)OCO3)c2ccc3c(c2)OCO3)CC1`, the viability in test [2] is 123% (inactive). For the same molecule, the Potency in test [4] and in test [11] was 16600 nM (active) each time. The Potency entry in test [15], in [6], in test [7] and in test [8] was “inactive” in each case. The Z-AUC is 0.0942 (inactive) in [9], 0.266 in [9] (setting [18]) and 0.407 in [9] (measured here: PEO4 Z-AUC).
Turning to `CCOP(=O)(OCC)C(C)NC(=O)N(CCCl)N=O` (stereo unspecified), the Potency entry in [1], in test [3], in test [11], in test [5], in test [7] and in [8] was “inactive” throughout. The Z-AUC in [9] was 1.21 (inactive); in test [9] (setting [18]) it was 0.417; in [9] (measured here: PEO4 Z-AUC), 0.472. Besides, the z-score was 0.0132 in test [16] (setting [19]), -0.441 in [16] (setting [20]) and 0.402 in [16] (setting [21]).
Take `CC[C@@]1(O)C(=O)OCc2c1cc1n(c2=O)Cc2cc3ccccc3nc2-1`: the Potency in test [1] is 833 nM (active); in test [3], 332 nM (active); in test [15], 166 nM (active); in test [11] it was 209 nM (active); in [5], 743 nM (active); in test [6], 743 nM (active). For the same molecule, the Potency in [7] was 418 nM (active); in [8], 105 nM (active); in [9], 38.9 nM (active); in test [16] (TFE3-RCC UOK109 viability), 590 nM (active). Also, the Z-AUC in test [9] (setting [18]) is -2.44; in test [9] (measured here: PEO4 Z-AUC) it was -1.71. In addition, the z-score was -1.89 in test [16] (setting [19]), -3.04 in [16] (setting [20]) and -3.18 in [16] (setting [21]).
As to `CO[C@H]1CCC(O[C@H]2C[C@H]([C@]3(C)CC[C@]4(C[C@H](O)[C@@H](C)[C@@H]([C@@H](C)C=C(C)C(=O)[C@H](C)C[C@H](C)C(=O)O)O4)O3)O[C@]3(O[C@@H]([C@H]4O[C@@](O)(CO)[C@H](C)C[C@H]4C)C[C@H]3C)[C@H]2C)O[C@H]1C` (stereo partly specified), the Potency in test [1] is 418 nM (active); in test [3] it was 296 nM (active); in test [15], 1050 nM (active); in test [11] it was 1180 nM (active); in test [17], 935 nM (active); in [5] it was 935 nM (active). Further, the Potency in test [6] was 296 nM (active); in [7] it was 935 nM (active); in test [8], 332 nM (active).
`c1cc2c(cc1[C@H]1OC[C@H]3[C@H]1CO[C@H]3c1ccc3c(c1)OCO3)OCO2`: the Potency result in test [1], in test [10], in test [17], in test [5], in [6] and in test [7] was “inactive” throughout. The Potency result in test [8] is “inactive”. The z-score was found to be 0.442 in [16] (setting [19]), 0.255 in test [16] (setting [20]) and 0.142 in [16] (setting [21]).
For the molecule `CSCC[C@@H](NC(=O)[C@@H](Cc1ccccc1)NC(=O)CNC(=O)CNC(=O)[C@@H](N)Cc1ccc(O)cc1)C(=O)O`, the Potency entry in test [1], in test [10], in test [11], in test [6], in test [7] and in test [8] was “inactive” in each case. The Z-AUC was 1.29 (inactive) in test [9], 1.17 in test [9] (setting [18]) and 1.05 in [9] (measured here: PEO4 Z-AUC). For the same molecule, the z-score in test [16] (setting [19]) amounted to 0.576; in [16] (setting [20]) it was 0.642; in [16] (setting [21]), 1.12.
`CCC(=O)OC1CCC2C3CCC4=CC(=O)CC[C@@]4(C)C3CC[C@]12C` (stereo partly specified): the Potency entry in [1], in test [6], in [7] and in [8] was “inactive” each time. The z-score in [16] (setting [19]) was 0.231; in test [16] (setting [20]), 0.282; in [16] (setting [21]), -0.0668.
In the case of `CCNC(=O)CC1N=C(c2ccc(Cl)cc2)c2cc(OC)ccc2-n2c(C)nnc21` (stereo unspecified), the Potency is 18700 nM (active) in test [3]; 4690 nM (active) in test [4]; 23500 nM (active) in test [17]; 4690 nM (active) in test [5]; 16600 nM (active) in test [6]; 18700 nM (active) in [7]. Besides, the Potency in test [8] is 18700 nM (active). Further, the results for the Z-AUC in [9], in test [9] (setting [18]) and in [9] (measured here: PEO4 Z-AUC) were 0.242 (inactive), 0.653 and 0.806, respectively.
Regarding `C[C@H]([C@H](O)CCC(C)(C)O)[C@H]1CC[C@@]2(O)C3=CC(=O)[C@@H]4C[C@@H](O)[C@@H](O)C[C@]4(C)[C@@H]3CC[C@]12C`, the Potency entry in test [1], in [3], in test [11], in test [6] and in test [7] was “inactive” in each case. For the same molecule, the Potency in [5] is 20900 nM (active). Further, the z-score in test [16] (setting [19]) was 0.847; in test [16] (setting [20]) it was 0.683; in test [16] (setting [21]) it was -2.52.
For `C[C@]12CC[C@H]3[C@@H](CCC4=CC(=O)CC[C@@]43C)[C@H]1CC[C@H]2OC(=O)CCC1CCCC1`, the Potency entry in test [3], in [10], in test [6], in test [7] and in [8] was “inactive” throughout. The Z-AUC was -0.757 (inactive) in test [9], -0.855 in test [9] (setting [18]) and -0.842 in [9] (measured here: PEO4 Z-AUC).
Take `C[C@H]1CCCC=CC2C[C@H](O)C[C@@H]2[C@H](O)C=CC(=O)O1` (stereo partly specified): the Potency entry in test [1], in test [3], in test [10] and in test [11] was “inactive” in each case. Besides, the z-score is -3.99 in [16] (setting [19]), -3.69 in test [16] (setting [20]) and -5.31 in test [16] (setting [21]).
